# Results taken from PubChem BioAssay.
# Activity calls are given as the source filed them. Unless noted, the rule behind the calls is not given here.
# How the values were obtained:
# [1] = tested on: XIP peptide (Xip251-270) binding; assay: XIP fragment 251-270 binding compounds – biochemical, small-molecule microarray, fluorescence 635/667 nm, 0.1 µg/mL protein, primary screen (AID 1182); conditions: fluorescent protein binding, 635 nm, higher = more signal, called active from +8 up or from −8 down
# XIP peptide (Xip251-270) = assay: compounds binding XIP fragment 251-270 – biochemical, small-molecule microarray, fluorescence 635/667 nm, 0.5 µg/mL protein, primary screen (AID 1183); conditions: fluorescence 635 nm, higher = more signal
# [2] = blood-stage malaria parasite viability loss – strain 3D7, DAPI fluorescence, 100 nL, primary screen (AID 1184);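 note: parasites grown inside human red blood cells in medium with human serum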; conditions: P. falciparum 3D7 growth, 3 d, higher = more signal
# [3] = target: Homeobox protein Hox-A13 (Mus musculus) (UniProt Q62424); assay: disruptors of Hoxa13 oligonucleotide interaction – biochemical, fluorescence polarization, labeled oligonucleotide, primary screen (AID 1185); conditions: Hoxa13:DNA binding, 15 min, higher = more signal, called active from +8 up or from −8 down
# Sequence of Homeobox protein Hox-A13 (Mus musculus) (Q62424 whole entry, looked up): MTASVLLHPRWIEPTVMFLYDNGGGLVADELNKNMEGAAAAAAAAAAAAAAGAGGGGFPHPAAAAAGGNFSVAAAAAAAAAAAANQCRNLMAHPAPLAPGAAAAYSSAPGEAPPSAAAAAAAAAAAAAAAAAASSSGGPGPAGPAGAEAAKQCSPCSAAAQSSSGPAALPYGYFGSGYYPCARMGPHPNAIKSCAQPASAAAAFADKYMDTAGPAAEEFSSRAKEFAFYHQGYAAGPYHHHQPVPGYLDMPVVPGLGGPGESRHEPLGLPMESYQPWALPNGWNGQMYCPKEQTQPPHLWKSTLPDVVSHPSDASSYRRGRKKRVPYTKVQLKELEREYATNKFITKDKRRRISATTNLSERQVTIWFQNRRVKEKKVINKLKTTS
# [4] = blockers of DNA damage checkpoint Chk1 activation – imaging, HeLa, hydroxyurea, phospho-Chk1 antibody, percent positive cells, primary screen (AID 1186); conditions: hydroxyurea-induced phospho-Chk1 immunofluorescence imaging, higher = more signal
# [5] = blockers of DNA damage checkpoint Chk1 activation – imaging, HeLa, hydroxyurea, phospho-Chk1 nuclear intensity, primary screen (AID 1187); conditions: hydroxyurea-induced phospho-Chk1 immunofluorescence imaging, higher = more signal
SMILES,composite z-score [1],composite z-score (XIP peptide (Xip251-270)),z-score [2],z-score [3],z-score [4],z-score [5]
C=CCC(OC(C)=O)[C@@H]1[C@@H](N(Cc2ccc(-c3cccc(C(F)(F)F)c3)o2)C(=O)c2cccc3ccccc23)c2cc(OCCCO)ccc2N1C(=O)c1ccc2ccccc2n1 (some centres undefined),-0.279 (inactive),-0.0301,-2.15,-2.09 (inactive),-0.131 (inactive),0.228 (inactive)
C=CCC(OC(C)=O)[C@@H]1[C@@H](N(Cc2cc3ccccc3o2)C(=O)c2cccc3ccccc23)c2cc(OCCCO)ccc2N1C(=O)c1ccc2ccccc2c1 (some centres undefined),0.0745 (inactive),-0.611,-2.65,-1.34 (inactive),-0.328 (inactive),-0.0311 (inactive)
CC(C)(C)OC(=O)CC[C@]1(C(N)=O)N=C(c2ccc(OCCCO)cc2)O[C@H]1c1ccccc1CN=[N+]=[N-],-0.226 (inactive),0.819,-0.176,-4.12 (inactive),-0.198 (inactive),0.0796 (inactive)
[N-]=[N+]=NCc1ccccc1[C@@H]1OC(c2ccc(OCCCO)cc2)=N[C@]1(Cc1ccccc1)C(=O)NCc1ccccc1,0.362 (inactive),0.573,-2.24,2.8 (inactive),-0.306 (inactive),-0.144 (inactive)
COCCOC(=O)N1C(=O)[C@@]2(c3ccccc31)[C@H](c1ccc(OCCO)cc1)N1[C@H](c3ccccc3)[C@H](c3ccccc3)OC(=O)[C@H]1[C@@H]2C(=O)N1CCN(c2ncccn2)CC1,0.522 (inactive),0.772,-2.33,-0.376 (inactive),0.0223 (inactive),0.242 (inactive)
CC#CCO[Si](C#CCCCCCC)(C(C)C)C(C)C,-0.0884 (inactive),0.938,-1.23,-2 (inactive),-0.156 (inactive),0.0743 (inactive)
C=CC[C@]1(C(=O)NCc2ccccc2)COC(c2ccc(OCCCO)cc2)=N1,-0.398 (inactive),0.779,-0.823,-4.86 (inactive),-0.059 (inactive),-0.0405 (inactive)
COCCOC(=O)N1C(=O)[C@@]2(c3ccccc31)[C@H](C(N)=O)[C@H]1C(=O)O[C@H](c3ccccc3)[C@H](c3ccccc3)N1[C@@H]2c1ccc(OCCO)cc1,0.675 (inactive),0.638,0.0624,-4.49 (inactive),0.114 (inactive),-0.0135 (inactive)
CCCC=C(CCC)[C@@H](NC(=O)c1ccccc1)c1ccc(C(=O)OC)cc1,-0.0026 (inactive),0.222,-0.891,-0.72 (inactive),0.473 (inactive),0.204 (inactive)
C=CCOC(=O)[C@H]1[C@@H]2C(=O)O[C@@H](c3ccccc3)[C@@H](c3ccccc3)N2[C@@H](c2ccc(OCCOC(=O)[C@@H]3C[C@@H]4C(=O)N[C@@H](Cc5ccccc5)C(=O)N4[C@@H]3c3ccc(O)cc3)cc2)[C@]12C(=O)Nc1ccccc12,0.819 (inactive),0.743,-1.83,1.86 (inactive),-0.287 (inactive),-0.584 (inactive)
CO[C@H]1O[C@H](CO)[C@@H](OC(=O)Nc2ccc(C(F)(F)F)cc2)[C@H](OC(=O)Nc2ccccc2-c2ccccc2)[C@H]1OC(=O)Nc1ccccc1-c1ccccc1,0.844 (inactive),0.701,-1.8,-3.72 (inactive),0.83 (inactive),0.784 (inactive)
COC(=O)[C@@]1(CCC(=O)OC(C)(C)C)N=C(c2ccc(OCCCO)cc2)O[C@H]1c1ccccc1CN=[N+]=[N-],1.63 (inactive),0.512,-2.27,-1.11 (inactive),-0.25 (inactive),0.0025 (inactive)
CC(C)CNC(=O)[C@@H]1c2ccccc2C(=O)N(Cc2ccccc2)[C@H]1c1ccc(CO)cc1,0.906 (inactive),0.0309,-0.172,-1.68 (inactive),0.212 (inactive),-0.161 (inactive)
CCC(CC)C(O)C1C=CC2C(=O)N(C)C(=O)C2N1N1CCCCC1 (centres undefined),0.865 (inactive),0.708,0.907,-6.35 (inactive),0.687 (inactive),0.562 (inactive)
Cc1ccc(S[C@]2(C(=O)NCC(F)(F)F)CC(=O)N(C3CCCCC3)[C@@H]2c2ccc(CO)cc2)cc1,0.23 (inactive),0.201,-0.703,-3.04 (inactive),-0.418 (inactive),-0.25 (inactive)
COCCOC(=O)N1C(=O)[C@@]2(c3ccccc31)[C@H](C(=O)N1CCCCCCC1)[C@H]1C(=O)O[C@H](c3ccccc3)[C@H](c3ccccc3)N1[C@@H]2c1ccc(O)cc1,3.54 (inactive),0.83,-0.621,2.5 (inactive),-0.391 (inactive),-0.586 (inactive)
Cc1c(NC(=O)/C(C#N)=C/c2ccc(Cl)cc2)c(=O)n(-c2ccccc2)n1C,0.773 (inactive),0.876,0.468,-3.94 (inactive),-0.0496 (inactive),-0.246 (inactive)

SMILES,composite z-score [1],composite z-score (XIP peptide (Xip251-270)),z-score [2],z-score [3],z-score [4],z-score [5]
CC(C)CNC(=O)[C@@H]1c2ccccc2C(=O)N(C(C)C)[C@H]1c1ccc(CO)cc1,-0.885 (inactive),0.93,0.643,-0.0386 (inactive),-0.586 (inactive),-0.784 (inactive)
CCCC=C(CCC)[C@@H](NS(=O)(=O)c1ccc(Cl)cc1)c1ccccc1,-0.641 (inactive),0.36,-1.11,-1.87 (inactive),0.081 (inactive),0.268 (inactive)
CCCC[C@@H]1C[C@H]1[C@@H](NC(=O)c1ccc(C(F)(F)F)cc1)c1ccc(C(=O)OC)cc1,-0.0437 (inactive),0.368,-0.557,-0.759 (inactive),0.894 (inactive),0.397 (inactive)
O=C(NCCO)C1=C[C@H](Oc2ccccc2I)[C@@H](O)[C@H](NCc2ccc(F)cc2)C1,0.234 (inactive),-0.875,-1.61,-6.81 (inactive),0.079 (inactive),-0.34 (inactive)
Cc1ccc(S[C@]2(C(=O)NCCCN(C)C)CC(=O)N(Cc3ccccc3Cl)[C@@H]2c2ccc(CO)cc2I)cc1,0.0919 (inactive),0.856,-0.344,-1.48 (inactive),-0.0214 (inactive),0.0301 (inactive)
CC(C)C[C@H]1NC(=O)[C@H](Cc2ccccc2)NC(=O)[C@@]23C(=O)N[C@@H](Cc4ccccc4)C2[C@H](C)[C@@]2(C)O[C@H]2C3/C=C/C/C=C\CNC1=O (some centres undefined),0.252 (inactive),0.718,-0.799,-7.8 (inactive),-0.157 (inactive),0.005 (inactive)
CC(C)CNC(=O)[C@@]1(C)c2ccccc2C(=O)N(Cc2cc(F)cc(C(F)(F)F)c2)[C@H]1c1ccc(CO)cc1,2.74 (inactive),0.467,-0.586,-3.51 (inactive),-0.143 (inactive),0.0394 (inactive)
COCCOC(=O)N1C(=O)[C@@]2(c3cc(C#CCNC(N)=O)ccc31)[C@H](C(=O)NC[C@H](O)c1ccccc1)[C@H]1C(=O)O[C@H](c3ccccc3)[C@H](c3ccccc3)N1[C@@H]2c1ccc(OCCO)cc1,0.561 (inactive),0.785,-0.188,-1.46 (inactive),-0.214 (inactive),-0.23 (inactive)
C=CC[C@]1(C(=O)OC)N=C(c2ccc(OCCCO)cc2)O[C@H]1c1ccccc1N=[N+]=[N-],1.61 (inactive),0.867,-2.21,-3.31 (inactive),-0.179 (inactive),0.059 (inactive)
CN(C)CCCNC(=O)[C@@]1(Cc2ccccc2I)c2ccccc2C(=O)N(Cc2ccccc2)[C@H]1c1ccc(CO)cc1,0.869 (inactive),0.828,-2.21,-0.783 (inactive),0.22 (inactive),0.276 (inactive)
COCCOC(=O)N1C(=O)[C@@]2(c3cc(C#Cc4ccc(OC)cc4)ccc31)[C@H](C(=O)N1CCCCCCC1)[C@H]1C(=O)O[C@H](c3ccccc3)[C@H](c3ccccc3)N1[C@@H]2c1ccccc1OCCO,1.65 (inactive),0.728,-2.15,4.81 (inactive),-0.0224 (inactive),0.504 (inactive)
CC(C)C[C@@H]1NC(=O)[C@H]2C[C@@H](C(=O)NCCCCCCNC(=O)CS)[C@@H](c3ccc(O)cc3)N2C1=O,3.87 (inactive),0.409,0.214,-3.29 (inactive),1.15 (inactive),0.716 (inactive)
COc1cc2c(cc1O)C(C1CC1)N(Cc1ccc([N+](=O)[O-])o1)CC2 (centres undefined),0.402 (inactive),0.315,-0.993,-6.04 (inactive),-0.0479 (inactive),0.125 (inactive)
COC(=O)[C@@]1(Cc2ccccc2CN=[N+]=[N-])COC(c2ccc(OCCCO)cc2)=N1,1.31 (inactive),0.871,-1.3,-4.77 (inactive),-0.184 (inactive),0.0494 (inactive)
CN(C)C(=O)[C@]1(Cc2ccccc2)N=C(c2ccc(OCCCO)cc2)O[C@@H]1c1ccccc1,0.895 (inactive),0.851,-2.38,-6.32 (inactive),-0.752 (inactive),-0.755 (inactive)
C=CCC(OC(C)=O)[C@@H]1[C@@H](N(Cc2cccc3ccccc23)C(=O)c2ccc(C)cc2)c2cc(OCCCO)ccc2N1C(=O)c1ccc2ccccc2n1 (some centres undefined),0.655 (inactive),-0.165,-0.344,-0.702 (inactive),-0.39 (inactive),-0.404 (inactive)
CCCC[C@H]1OB(O)C[C@H]2C1=C(COC)C[C@H]1C(=O)C=CC(=O)[C@H]12,0.473 (inactive),0.407,-1.09,-6.74 (inactive),-0.591 (inactive),-0.434 (inactive)
